# Measured values from paper PMC7862700, “An all-to-all approach to the identification of sequence-specific readers for epigenetic DNA modifications on cytosine”.
# What was measured:
# Assay in all cases: DAPPL (digital affinity profiling via proximity ligation, sequencing); 10 mM Tris-HCl pH 7.5, 50 mM NaCl, 1 mM DTT, 4% glycerol, room temperature, 30 min; GST-TFs on glutathione beads, 16-mer random dsDNA library, 0.1% formaldehyde crosslink after washing; high values mean tight binding
# FLI1 = molecular target: T1, FLI1 (Homo sapiens, UniProt Q01543 1-452); conditions: protein: recombinant; tags: N-terminal GST; dsDNA, one strand shown
# T1 sequence: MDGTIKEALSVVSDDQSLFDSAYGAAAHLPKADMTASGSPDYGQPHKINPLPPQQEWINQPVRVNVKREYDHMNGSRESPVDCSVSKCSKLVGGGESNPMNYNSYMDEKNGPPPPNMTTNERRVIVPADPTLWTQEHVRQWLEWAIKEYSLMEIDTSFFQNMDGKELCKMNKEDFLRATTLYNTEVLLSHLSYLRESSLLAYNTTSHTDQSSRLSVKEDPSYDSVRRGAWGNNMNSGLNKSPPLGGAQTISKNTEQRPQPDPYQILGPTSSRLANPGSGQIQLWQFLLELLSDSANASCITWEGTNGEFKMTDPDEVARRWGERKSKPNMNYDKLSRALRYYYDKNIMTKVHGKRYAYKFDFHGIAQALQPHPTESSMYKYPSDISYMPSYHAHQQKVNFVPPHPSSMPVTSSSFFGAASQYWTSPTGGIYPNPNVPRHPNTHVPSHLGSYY
# In short: (§1)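 Binding signal is given per hexamer as its read frequency for a factor divided by its frequency in the tag-only sample. GST-fused human transcription factors were expressed in yeast, captured on glutathione beads, barcoded with DNA and pooled with that sample, then incubated with 200 nmole of a 16-mer random double-stranded DNA library in Tris/NaCl/DTT/glycerol buffer for 30 min at room temperature. The pools were then washed, crosslinked, proximity-ligated, amplified by PCR and sequenced on an Illumina NextSeq500.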
# ELK1 = molecular target: T2, ELK1 (Homo sapiens, UniProt P19419 1-428); conditions: protein: recombinant; tags: N-terminal GST; dsDNA, one strand shown
# T2 sequence: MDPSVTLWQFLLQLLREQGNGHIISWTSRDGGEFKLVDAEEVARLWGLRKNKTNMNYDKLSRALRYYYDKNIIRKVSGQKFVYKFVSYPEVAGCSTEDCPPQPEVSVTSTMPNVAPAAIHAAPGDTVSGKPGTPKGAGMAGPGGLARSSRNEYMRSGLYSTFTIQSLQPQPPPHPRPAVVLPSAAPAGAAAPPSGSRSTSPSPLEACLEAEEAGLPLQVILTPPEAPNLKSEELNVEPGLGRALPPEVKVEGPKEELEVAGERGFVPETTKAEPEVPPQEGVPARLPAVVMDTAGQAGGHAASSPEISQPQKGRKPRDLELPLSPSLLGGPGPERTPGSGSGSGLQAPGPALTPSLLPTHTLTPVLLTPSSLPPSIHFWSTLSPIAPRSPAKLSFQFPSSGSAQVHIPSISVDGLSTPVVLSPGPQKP
# In short: as §1
# GABPA = molecular target: T3, GABPA (Homo sapiens, UniProt Q06546 1-454); conditions: protein: recombinant; tags: N-terminal GST; dsDNA, one strand shown
# T3 sequence: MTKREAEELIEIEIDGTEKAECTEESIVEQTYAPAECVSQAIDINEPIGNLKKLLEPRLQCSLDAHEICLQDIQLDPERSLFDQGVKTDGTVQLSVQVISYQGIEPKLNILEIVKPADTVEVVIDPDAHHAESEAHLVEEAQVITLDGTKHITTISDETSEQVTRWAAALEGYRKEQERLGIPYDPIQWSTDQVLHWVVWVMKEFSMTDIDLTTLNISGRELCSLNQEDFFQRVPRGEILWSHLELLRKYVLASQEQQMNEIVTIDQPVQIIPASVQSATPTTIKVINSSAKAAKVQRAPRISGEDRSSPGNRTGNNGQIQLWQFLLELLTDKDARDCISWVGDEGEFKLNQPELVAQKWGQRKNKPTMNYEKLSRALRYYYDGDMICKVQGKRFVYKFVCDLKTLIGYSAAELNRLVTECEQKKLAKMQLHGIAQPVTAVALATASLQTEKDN
# In short: as §1
# ERG = molecular target: T4, ERG (Homo sapiens, UniProt P11308 1-479); conditions: protein: recombinant; tags: N-terminal GST; dsDNA, one strand shown
# T4 sequence: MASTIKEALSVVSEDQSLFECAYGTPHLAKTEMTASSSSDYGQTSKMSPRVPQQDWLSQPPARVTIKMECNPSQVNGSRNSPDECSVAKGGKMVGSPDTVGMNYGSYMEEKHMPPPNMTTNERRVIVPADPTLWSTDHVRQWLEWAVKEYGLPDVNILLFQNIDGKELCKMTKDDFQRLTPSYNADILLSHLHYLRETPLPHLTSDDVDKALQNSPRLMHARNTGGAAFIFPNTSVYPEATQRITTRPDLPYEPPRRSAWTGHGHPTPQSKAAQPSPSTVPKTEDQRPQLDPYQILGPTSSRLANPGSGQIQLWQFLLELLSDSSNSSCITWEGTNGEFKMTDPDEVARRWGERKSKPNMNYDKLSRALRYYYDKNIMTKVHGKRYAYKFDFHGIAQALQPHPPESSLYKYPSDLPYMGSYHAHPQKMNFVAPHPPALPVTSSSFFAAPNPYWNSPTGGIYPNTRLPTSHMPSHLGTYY
# In short: as §1
# ELF1 = ELF1 (Homo sapiens, UniProt P32519 1-619); conditions: protein: recombinant; tags: N-terminal GST; dsDNA, one strand shown
# Chain of ELF1 (P32519 whole entry): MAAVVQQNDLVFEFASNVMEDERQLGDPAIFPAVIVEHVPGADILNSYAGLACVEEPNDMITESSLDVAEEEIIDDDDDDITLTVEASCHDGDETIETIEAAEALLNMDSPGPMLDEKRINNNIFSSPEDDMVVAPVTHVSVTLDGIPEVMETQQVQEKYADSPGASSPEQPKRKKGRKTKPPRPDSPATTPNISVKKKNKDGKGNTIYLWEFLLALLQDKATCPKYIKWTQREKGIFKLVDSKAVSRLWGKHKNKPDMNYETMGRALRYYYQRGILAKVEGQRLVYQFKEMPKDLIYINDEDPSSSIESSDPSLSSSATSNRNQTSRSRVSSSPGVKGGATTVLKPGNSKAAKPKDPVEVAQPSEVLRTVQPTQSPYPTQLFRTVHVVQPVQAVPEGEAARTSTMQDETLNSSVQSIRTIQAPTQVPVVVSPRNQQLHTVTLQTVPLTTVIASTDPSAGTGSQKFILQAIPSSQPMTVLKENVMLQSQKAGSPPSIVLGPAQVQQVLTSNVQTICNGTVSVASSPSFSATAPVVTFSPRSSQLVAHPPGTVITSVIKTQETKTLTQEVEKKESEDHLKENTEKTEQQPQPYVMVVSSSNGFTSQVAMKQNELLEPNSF
# In short: as §1
# EHF = molecular target: T5, EHF (Homo sapiens, UniProt Q9NZC4 1-300); conditions: protein: recombinant; tags: N-terminal GST; dsDNA, one strand shown
# T5 sequence: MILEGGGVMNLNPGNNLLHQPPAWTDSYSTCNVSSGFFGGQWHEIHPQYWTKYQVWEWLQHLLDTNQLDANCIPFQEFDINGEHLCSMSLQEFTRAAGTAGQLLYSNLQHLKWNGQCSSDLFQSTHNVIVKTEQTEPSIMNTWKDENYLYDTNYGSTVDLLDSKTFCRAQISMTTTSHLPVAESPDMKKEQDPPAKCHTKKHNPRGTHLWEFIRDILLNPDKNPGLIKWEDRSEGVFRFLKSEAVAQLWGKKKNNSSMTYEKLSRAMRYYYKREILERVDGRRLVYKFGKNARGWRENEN
# In short: as §1
# SPI1 = SPI1 (Homo sapiens, UniProt P17947 1-270); conditions: protein: recombinant; tags: N-terminal GST; dsDNA, one strand shown
# In short: as §1
# SPIB = SPIB (Homo sapiens, UniProt Q01892 1-262); conditions: protein: recombinant; tags: N-terminal GST; dsDNA, one strand shown
# Chain of SPIB (Q01892 whole entry): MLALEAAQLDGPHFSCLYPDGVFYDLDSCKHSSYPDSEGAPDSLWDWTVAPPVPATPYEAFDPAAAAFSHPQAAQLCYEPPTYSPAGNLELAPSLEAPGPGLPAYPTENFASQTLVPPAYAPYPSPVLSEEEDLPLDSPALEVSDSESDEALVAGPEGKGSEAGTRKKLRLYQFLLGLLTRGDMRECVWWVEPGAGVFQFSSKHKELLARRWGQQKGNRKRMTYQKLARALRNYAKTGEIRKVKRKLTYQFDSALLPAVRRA
# In short: as §1
# ELK3 = molecular target: T6, ELK3 (Homo sapiens, UniProt P41970 1-407); conditions: protein: recombinant; tags: N-terminal GST; dsDNA, one strand shown
# T6 sequence: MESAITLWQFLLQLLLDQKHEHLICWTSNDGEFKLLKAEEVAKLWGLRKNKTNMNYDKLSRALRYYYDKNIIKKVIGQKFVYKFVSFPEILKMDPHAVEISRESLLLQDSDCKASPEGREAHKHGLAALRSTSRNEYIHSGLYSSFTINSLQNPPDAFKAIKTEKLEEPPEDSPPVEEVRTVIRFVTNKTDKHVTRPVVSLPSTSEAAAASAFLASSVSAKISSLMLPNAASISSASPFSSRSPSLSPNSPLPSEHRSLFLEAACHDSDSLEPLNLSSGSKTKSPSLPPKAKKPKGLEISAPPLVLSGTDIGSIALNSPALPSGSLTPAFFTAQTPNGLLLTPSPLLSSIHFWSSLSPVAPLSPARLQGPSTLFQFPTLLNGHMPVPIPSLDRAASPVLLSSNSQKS
# In short: as §1
# FEV = molecular target: T7, FEV (Homo sapiens, UniProt Q99581 1-238); conditions: protein: recombinant; tags: N-terminal GST; dsDNA, one strand shown
# T7 sequence: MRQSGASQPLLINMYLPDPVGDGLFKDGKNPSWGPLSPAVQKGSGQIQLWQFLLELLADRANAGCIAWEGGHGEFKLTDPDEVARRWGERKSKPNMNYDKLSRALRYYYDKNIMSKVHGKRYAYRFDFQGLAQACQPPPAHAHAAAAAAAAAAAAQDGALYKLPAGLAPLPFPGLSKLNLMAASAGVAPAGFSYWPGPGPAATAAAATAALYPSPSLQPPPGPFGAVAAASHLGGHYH
# In short: as §1
# ETV5 = ETV5 (Homo sapiens, UniProt P41161 1-510); conditions: protein: recombinant; tags: N-terminal GST; dsDNA, one strand shown
# Chain of ETV5 (P41161 whole entry): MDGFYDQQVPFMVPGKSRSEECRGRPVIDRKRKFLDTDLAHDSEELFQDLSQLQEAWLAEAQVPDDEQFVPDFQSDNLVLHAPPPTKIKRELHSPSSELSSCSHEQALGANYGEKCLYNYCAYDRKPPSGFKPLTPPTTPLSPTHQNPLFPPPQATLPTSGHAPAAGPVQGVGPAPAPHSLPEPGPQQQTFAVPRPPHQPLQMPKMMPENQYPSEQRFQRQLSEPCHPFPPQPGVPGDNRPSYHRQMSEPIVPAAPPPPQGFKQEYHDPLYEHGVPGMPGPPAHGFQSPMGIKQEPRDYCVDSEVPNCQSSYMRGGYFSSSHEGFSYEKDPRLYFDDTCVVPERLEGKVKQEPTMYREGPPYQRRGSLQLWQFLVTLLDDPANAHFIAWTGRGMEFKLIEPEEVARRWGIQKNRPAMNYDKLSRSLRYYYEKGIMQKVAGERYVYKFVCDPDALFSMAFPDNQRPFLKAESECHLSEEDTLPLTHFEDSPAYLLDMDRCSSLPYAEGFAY
# In short: as §1
# HSF1 = HSF1 (Homo sapiens, UniProt Q00613 1-529); conditions: protein: recombinant; tags: N-terminal GST; chain copies: 3; dsDNA, one strand shown
# Chain of HSF1 (Q00613 whole entry): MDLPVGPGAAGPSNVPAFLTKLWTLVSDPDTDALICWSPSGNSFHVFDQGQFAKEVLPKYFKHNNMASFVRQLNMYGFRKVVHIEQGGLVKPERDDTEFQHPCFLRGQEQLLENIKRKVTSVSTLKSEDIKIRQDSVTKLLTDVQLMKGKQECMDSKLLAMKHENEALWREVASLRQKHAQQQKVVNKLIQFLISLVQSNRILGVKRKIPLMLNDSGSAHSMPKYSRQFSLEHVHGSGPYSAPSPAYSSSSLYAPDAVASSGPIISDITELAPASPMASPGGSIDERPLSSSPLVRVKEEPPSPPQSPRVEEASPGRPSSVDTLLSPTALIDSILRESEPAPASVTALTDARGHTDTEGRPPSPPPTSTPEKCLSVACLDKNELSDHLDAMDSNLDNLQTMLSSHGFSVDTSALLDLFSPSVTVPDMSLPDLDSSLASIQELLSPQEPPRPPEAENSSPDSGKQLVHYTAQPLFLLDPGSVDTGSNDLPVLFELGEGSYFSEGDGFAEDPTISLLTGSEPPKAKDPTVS
# In short: as §1
# SPIC = molecular target: T8, SPIC (Homo sapiens, UniProt Q8N5J4 1-248); conditions: protein: recombinant; tags: N-terminal GST; dsDNA, one strand shown
# T8 sequence: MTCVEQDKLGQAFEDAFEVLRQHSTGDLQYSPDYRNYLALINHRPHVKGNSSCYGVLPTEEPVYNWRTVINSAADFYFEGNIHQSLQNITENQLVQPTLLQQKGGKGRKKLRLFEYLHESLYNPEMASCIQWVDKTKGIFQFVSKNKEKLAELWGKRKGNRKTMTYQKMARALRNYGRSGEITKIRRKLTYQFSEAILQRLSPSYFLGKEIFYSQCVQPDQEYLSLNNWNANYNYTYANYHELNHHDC
# In short: as §1
# ELF4 = ELF4 (Homo sapiens, UniProt Q99607 1-663); conditions: protein: recombinant; tags: N-terminal GST; dsDNA, one strand shown
# Chain of ELF4 (Q99607 whole entry): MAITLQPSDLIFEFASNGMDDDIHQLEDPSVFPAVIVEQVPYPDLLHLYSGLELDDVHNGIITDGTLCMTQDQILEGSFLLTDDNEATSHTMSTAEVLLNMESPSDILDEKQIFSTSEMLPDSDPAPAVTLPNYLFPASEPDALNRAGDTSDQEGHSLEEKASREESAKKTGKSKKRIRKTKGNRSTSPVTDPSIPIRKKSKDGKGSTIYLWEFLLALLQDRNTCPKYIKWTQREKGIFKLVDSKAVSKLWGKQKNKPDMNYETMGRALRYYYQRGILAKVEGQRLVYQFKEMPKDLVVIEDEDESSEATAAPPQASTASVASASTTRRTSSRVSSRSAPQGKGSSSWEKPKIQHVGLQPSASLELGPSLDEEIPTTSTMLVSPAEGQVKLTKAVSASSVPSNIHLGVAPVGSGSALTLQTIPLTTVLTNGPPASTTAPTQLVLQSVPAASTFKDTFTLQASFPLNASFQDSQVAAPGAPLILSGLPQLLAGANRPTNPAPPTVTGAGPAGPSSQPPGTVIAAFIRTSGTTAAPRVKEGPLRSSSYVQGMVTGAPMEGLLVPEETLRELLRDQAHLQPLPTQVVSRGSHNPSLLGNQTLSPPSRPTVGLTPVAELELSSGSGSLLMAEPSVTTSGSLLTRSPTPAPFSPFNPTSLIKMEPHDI
# In short: as §1
# ELK4 = molecular target: T9, ELK4 (Homo sapiens, UniProt P28324-2 1-405); conditions: protein: recombinant; tags: N-terminal GST; dsDNA, one strand shown
# T9 sequence: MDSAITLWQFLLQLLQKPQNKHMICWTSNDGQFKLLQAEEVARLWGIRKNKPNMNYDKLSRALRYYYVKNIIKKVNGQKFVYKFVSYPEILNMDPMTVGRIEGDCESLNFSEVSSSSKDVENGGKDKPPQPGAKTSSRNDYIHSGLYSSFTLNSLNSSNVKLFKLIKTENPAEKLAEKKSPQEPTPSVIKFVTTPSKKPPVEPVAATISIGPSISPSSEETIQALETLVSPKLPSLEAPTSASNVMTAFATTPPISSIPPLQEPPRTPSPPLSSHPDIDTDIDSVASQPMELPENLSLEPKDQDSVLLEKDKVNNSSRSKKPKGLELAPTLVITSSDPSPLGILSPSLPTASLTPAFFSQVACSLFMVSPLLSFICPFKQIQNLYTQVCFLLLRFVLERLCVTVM
# In short: as §1
# ETV2 = molecular target: T10, ETV2 (Homo sapiens, UniProt O00321 1-342); conditions: protein: recombinant; tags: N-terminal GST; dsDNA, one strand shown
# T10 sequence: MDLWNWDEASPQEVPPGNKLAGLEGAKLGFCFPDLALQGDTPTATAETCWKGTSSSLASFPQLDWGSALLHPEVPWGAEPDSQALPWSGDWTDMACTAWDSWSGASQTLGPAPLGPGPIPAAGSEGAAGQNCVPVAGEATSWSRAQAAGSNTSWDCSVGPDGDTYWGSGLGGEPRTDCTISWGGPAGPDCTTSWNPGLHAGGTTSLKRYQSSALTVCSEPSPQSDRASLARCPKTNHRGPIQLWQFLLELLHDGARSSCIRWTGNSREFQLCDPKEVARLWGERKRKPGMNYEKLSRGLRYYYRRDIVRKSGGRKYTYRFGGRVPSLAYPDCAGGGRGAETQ
# In short: as §1
# ELF3 = molecular target: T11, ELF3 (Homo sapiens, UniProt P78545 1-371); conditions: protein: recombinant; tags: N-terminal GST; dsDNA, one strand shown
# T11 sequence: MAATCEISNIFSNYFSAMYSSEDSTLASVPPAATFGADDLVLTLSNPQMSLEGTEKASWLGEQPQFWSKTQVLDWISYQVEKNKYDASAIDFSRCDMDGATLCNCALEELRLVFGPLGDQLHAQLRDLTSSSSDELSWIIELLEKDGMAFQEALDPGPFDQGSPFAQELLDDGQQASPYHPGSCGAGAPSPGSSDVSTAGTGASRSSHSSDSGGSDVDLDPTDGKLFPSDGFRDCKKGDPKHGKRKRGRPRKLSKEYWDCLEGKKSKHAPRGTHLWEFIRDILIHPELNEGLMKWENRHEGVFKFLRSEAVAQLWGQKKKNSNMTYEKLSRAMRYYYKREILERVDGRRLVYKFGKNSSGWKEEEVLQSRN
# In short: as §1
# CRX = CRX (Homo sapiens, UniProt O43186 1-299); conditions: protein: recombinant; tags: N-terminal GST; dsDNA, one strand shown
# Chain of CRX (O43186 whole entry): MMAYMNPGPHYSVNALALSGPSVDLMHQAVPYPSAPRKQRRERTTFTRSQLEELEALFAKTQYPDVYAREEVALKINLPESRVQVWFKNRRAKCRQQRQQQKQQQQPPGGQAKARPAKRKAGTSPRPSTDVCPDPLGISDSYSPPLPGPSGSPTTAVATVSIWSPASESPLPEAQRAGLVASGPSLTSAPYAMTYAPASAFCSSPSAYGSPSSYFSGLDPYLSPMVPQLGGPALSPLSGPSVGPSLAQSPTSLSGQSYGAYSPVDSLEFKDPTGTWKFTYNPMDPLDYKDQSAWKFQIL
# In short: as §1
# ETV1 = ETV1 (Homo sapiens, UniProt P50549 1-477); conditions: protein: recombinant; tags: N-terminal GST; dsDNA, one strand shown
# Chain of ETV1 (P50549 whole entry): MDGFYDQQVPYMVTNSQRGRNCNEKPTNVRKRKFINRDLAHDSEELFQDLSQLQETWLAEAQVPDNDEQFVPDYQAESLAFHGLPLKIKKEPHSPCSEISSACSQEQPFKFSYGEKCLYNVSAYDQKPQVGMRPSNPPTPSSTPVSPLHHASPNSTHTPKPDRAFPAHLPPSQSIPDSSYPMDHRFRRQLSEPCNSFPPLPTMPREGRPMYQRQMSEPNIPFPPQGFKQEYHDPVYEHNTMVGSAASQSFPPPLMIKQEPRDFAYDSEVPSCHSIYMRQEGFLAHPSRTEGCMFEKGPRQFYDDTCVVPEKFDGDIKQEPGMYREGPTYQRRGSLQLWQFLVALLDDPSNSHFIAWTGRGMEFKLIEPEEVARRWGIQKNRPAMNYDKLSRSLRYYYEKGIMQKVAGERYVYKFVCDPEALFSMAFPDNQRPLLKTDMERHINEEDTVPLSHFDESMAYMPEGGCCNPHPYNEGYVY
# In short: as §1
sequence,measurement,setting,value
CCTGAC,binding signal,FLI1,"1.49 fold enrichment (6-mer frequency, TF over GST control)"
same,binding signal,ELK1,"1.57 fold enrichment (6-mer frequency, TF over GST control)"
same,binding signal,GABPA,"1.49 fold enrichment (6-mer frequency, TF over GST control)"
same,binding signal,ERG,"1.48 fold enrichment (6-mer frequency, TF over GST control)"
same,binding signal,ELF1,"1.46 fold enrichment (6-mer frequency, TF over GST control)"
same,binding signal,EHF,"1.58 fold enrichment (6-mer frequency, TF over GST control)"
same,binding signal,SPI1,"1.44 fold enrichment (6-mer frequency, TF over GST control)"
same,binding signal,SPIB,"1.46 fold enrichment (6-mer frequency, TF over GST control)"
same,binding signal,ELK3,"1.56 fold enrichment (6-mer frequency, TF over GST control)"
same,binding signal,FEV,"1.5 fold enrichment (6-mer frequency, TF over GST control)"
same,binding signal,ETV5,"1.71 fold enrichment (6-mer frequency, TF over GST control)"
same,binding signal,HSF1,"1.2 fold enrichment (6-mer frequency, TF over GST control)"
same,binding signal,SPIC,"1.3 fold enrichment (6-mer frequency, TF over GST control)"
same,binding signal,ELF4,"1.42 fold enrichment (6-mer frequency, TF over GST control)"
same,binding signal,ELK4,"1.5 fold enrichment (6-mer frequency, TF over GST control)"
same,binding signal,ETV2,"1.61 fold enrichment (6-mer frequency, TF over GST control)"
same,binding signal,ELF3,"1.7 fold enrichment (6-mer frequency, TF over GST control)"
same,binding signal,CRX,"1.11 fold enrichment (6-mer frequency, TF over GST control)"
same,binding signal,ETV1,"1.61 fold enrichment (6-mer frequency, TF over GST control)"
